From PubChem BioAssay (NCI)
About 83,000 compounds went through this panel and 20% of them were active in at least one assay; those are over-represented in the sample as a whole.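 Percent growth is the endpoint: 0 to 100 indicates growth inhibition (40 means 60% inhibition), 0 means no net growth, and negative values indicate cell death.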 Active and inactive are the calls of the source. The calls were made as follows: active = growth percent below 10; inactive = the rest.

Legend:
Test in all cases: NCI-60 one-dose screen, 48 h (100 = growth as untreated, 0 = no growth, -100 = all killed)
Conditions in all cases: 10 µM unless noted
NCI-H23 lung = system: NCI-H23 lung
NCI-H322M lung = system: NCI-H322M lung
HOP-62 NSCLC = system: HOP-62 NSCLC
NCI-H460 lung = system: NCI-H460 lung
HOP-92 NSCLC = system: HOP-92 NSCLC
NCI-H522 lung = system: NCI-H522 lung
A549/ATCC NSCLC = system: A549/ATCC NSCLC
786-0 renal = system: 786-0 renal
COLO 205 colon = system: COLO 205 colon
DU-145 prostate = system: DU-145 prostate
K-562 leukemia = system: K-562 leukemia
MALME-3M melanoma = system: MALME-3M melanoma
MDA-MB-231 breast = system: MDA-MB-231 breast
RXF 393 renal = system: RXF 393 renal
SF-268 CNS = system: SF-268 CNS
SF-295 CNS = system: SF-295 CNS
SF-539 CNS = system: SF-539 CNS
UACC-257 melanoma = system: UACC-257 melanoma
M14 melanoma = system: M14 melanoma
HCT-15 colon = system: HCT-15 colon

Measured: growth

COC(=O)/C(CCC=C(C)C)=C1\[C@@H](OC(C)=O)C[C@@]2(C)[C@H]1C[C@@H](O)[C@H]1[C@@]3(C)CC[C@H](NCCCNCCCCNCCCN)[C@@H](C)[C@@H]3CC[C@@]12C
inactive: NCI-H23 lung 61.4% | NCI-H322M lung 67.9% | HOP-62 NSCLC 52.1% | NCI-H460 lung 19.4% | HOP-92 NSCLC 52.6% | NCI-H522 lung 93.7% | A549/ATCC NSCLC 62.1% | 786-0 renal 44.8% | COLO 205 colon 21.6% | DU-145 prostate 70.5% | K-562 leukemia 33.4% | MALME-3M melanoma 47.2% | MDA-MB-231 breast 56% | RXF 393 renal 75.8% | SF-268 CNS 81.3% | SF-295 CNS 41.9% | SF-539 CNS 66% | UACC-257 melanoma 91.9% | M14 melanoma 40% | HCT-15 colon 76.8%

c1ccc(-c2ccc(-c3nc4ccccc4[nH]3)cc2)cc1
active: K-562 leukemia 7.32%
inactive: NCI-H23 lung 94% | NCI-H322M lung 98.9% | HOP-62 NSCLC 80.5% | NCI-H460 lung 95.6% | HOP-92 NSCLC 69.7% | NCI-H522 lung 94.3% | A549/ATCC NSCLC 91.8% | 786-0 renal 88% | COLO 205 colon 102% | DU-145 prostate 95.2% | MALME-3M melanoma 92.4% | MDA-MB-231 breast 64.3% | RXF 393 renal 92.1% | SF-268 CNS 77.8% | SF-295 CNS 101% | SF-539 CNS 99% | UACC-257 melanoma 98% | M14 melanoma 93.8% | HCT-15 colon 78.5%

O=c1c2cc(F)ccc2sc2c(NCCCNCCO)nc3ccc(Cl)cc3c12
inactive: NCI-H23 lung 81.6% | NCI-H322M lung 79.2% | HOP-62 NSCLC 61% | HOP-92 NSCLC 36.8% | NCI-H522 lung 49.1% | A549/ATCC NSCLC 57.7% | 786-0 renal 58.8% | DU-145 prostate 37.7% | MALME-3M melanoma 106% | MDA-MB-231 breast 22.5% | RXF 393 renal 61.1% | SF-268 CNS 47.9% | SF-295 CNS 91.3% | SF-539 CNS 84.8% | UACC-257 melanoma 97.9% | M14 melanoma 33.4% | HCT-15 colon 51.2%
active: NCI-H460 lung -53.8% | COLO 205 colon 3.05% | K-562 leukemia -25.8%

Nc1n[nH]c2ccc([C@@H]3Nc4ccc5[nH]ncc5c4[C@H]4[C@H]5CCC(C5)[C@H]43)cc12
active: NCI-H460 lung 3.93% | NCI-H522 lung -21.4% | COLO 205 colon 0.265% | DU-145 prostate 7.74% | K-562 leukemia 9.58% | SF-539 CNS -15.8% | M14 melanoma 8.3%
inactive: NCI-H23 lung 31.4% | NCI-H322M lung 42.7% | HOP-62 NSCLC 35.7% | HOP-92 NSCLC 33.7% | A549/ATCC NSCLC 18.5% | 786-0 renal 24.1% | MALME-3M melanoma 52.2% | MDA-MB-231 breast 11.8% | RXF 393 renal 25.6% | SF-268 CNS 25% | SF-295 CNS 14% | UACC-257 melanoma 69.4% | HCT-15 colon 16.5%

O=C(NC1C(O)OC(CO)C(O)C1O)NS(=O)(=O)c1ccc(Cl)cc1 (stereo not given)
inactive: NCI-H23 lung 104% | NCI-H322M lung 99.5% | HOP-62 NSCLC 92.9% | NCI-H460 lung 104% | HOP-92 NSCLC 101% | NCI-H522 lung 100% | A549/ATCC NSCLC 109% | 786-0 renal 104% | COLO 205 colon 114% | DU-145 prostate 108% | K-562 leukemia 108% | MALME-3M melanoma 104% | MDA-MB-231 breast 103% | RXF 393 renal 115% | SF-268 CNS 98.7% | SF-295 CNS 103% | SF-539 CNS 101% | UACC-257 melanoma 104% | M14 melanoma 102% | HCT-15 colon 102%

O=C(NCCCN1CCC(N2CCCCC2)CC1)C1=Cc2cc(Br)ccc2OC1
inactive: NCI-H23 lung 56.2% | NCI-H322M lung 69.2% | HOP-62 NSCLC 87.9% | NCI-H460 lung 13.8% | HOP-92 NSCLC 80.7% | NCI-H522 lung 31% | A549/ATCC NSCLC 49.1% | 786-0 renal 53.5% | COLO 205 colon 46.1% | DU-145 prostate 68.7% | K-562 leukemia 14.8% | MALME-3M melanoma 97.9% | MDA-MB-231 breast 17.6% | RXF 393 renal 52.3% | SF-268 CNS 50.2% | SF-539 CNS 87.4% | UACC-257 melanoma 59.8% | M14 melanoma 38.7% | HCT-15 colon 41.1%
active: SF-295 CNS 3.29%

Cc1ccc2nc(NC(=O)CSC(=S)N3CCN(c4ccccc4)CC3)sc2c1
inactive: NCI-H23 lung 83.7% | NCI-H322M lung 92.9% | HOP-62 NSCLC 105% | NCI-H460 lung 112% | HOP-92 NSCLC 82.6% | A549/ATCC NSCLC 94.6% | 786-0 renal 103% | COLO 205 colon 116% | DU-145 prostate 112% | K-562 leukemia 95.7% | MALME-3M melanoma 105% | MDA-MB-231 breast 101% | RXF 393 renal 108% | SF-268 CNS 101% | SF-295 CNS 104% | SF-539 CNS 104% | UACC-257 melanoma 108% | M14 melanoma 97.8% | HCT-15 colon 97%
active: NCI-H522 lung -81.8%

CCOC(=O)c1sc(-c2ccc(OS(=O)(=O)C[C@]34CCC(CC3=O)C4(C)C)c(C=O)c2)nc1C
active: HOP-62 NSCLC 8.26% | NCI-H460 lung -1.32% | NCI-H522 lung 1.5% | COLO 205 colon -34.9% | K-562 leukemia 7.5% | UACC-257 melanoma 4.31% | M14 melanoma 3.97% | HCT-15 colon 5.75%
inactive: NCI-H23 lung 28.5% | NCI-H322M lung 50.4% | HOP-92 NSCLC 38.4% | A549/ATCC NSCLC 15.4% | 786-0 renal 27.4% | DU-145 prostate 21.3% | MALME-3M melanoma 38.1% | MDA-MB-231 breast 19.7% | RXF 393 renal 52.9% | SF-268 CNS 15% | SF-295 CNS 26.2% | SF-539 CNS 43.2%

Nc1nc(-c2ccccc2Br)nn1-c1nc2ccccc2s1
inactive: NCI-H23 lung 98% | NCI-H322M lung 105% | HOP-62 NSCLC 105% | NCI-H460 lung 100% | HOP-92 NSCLC 99.6% | NCI-H522 lung 85.6% | A549/ATCC NSCLC 98.4% | 786-0 renal 104% | COLO 205 colon 110% | DU-145 prostate 110% | K-562 leukemia 94.8% | MALME-3M melanoma 105% | MDA-MB-231 breast 101% | RXF 393 renal 104% | SF-268 CNS 97.4% | SF-295 CNS 102% | SF-539 CNS 99.6% | UACC-257 melanoma 89% | M14 melanoma 98.3% | HCT-15 colon 97.2%

COc1cc(C(=O)NN=C2c3ccccc3-c3ccccc32)cc(OC)c1OC
active: COLO 205 colon 2.88% | SF-295 CNS -0.172% | SF-539 CNS 4.99%
inactive: NCI-H23 lung 62% | NCI-H322M lung 54% | HOP-62 NSCLC 36.6% | NCI-H460 lung 11.2% | HOP-92 NSCLC 42.4% | NCI-H522 lung 15% | A549/ATCC NSCLC 43.6% | 786-0 renal 41.9% | DU-145 prostate 49.7% | K-562 leukemia 13.9% | MALME-3M melanoma 44.4% | MDA-MB-231 breast 49.1% | RXF 393 renal 16.7% | SF-268 CNS 45.1% | UACC-257 melanoma 38.1% | M14 melanoma 17.6% | HCT-15 colon 27.2%

CCCCOCc1cc(CN2CCN(C)CC2)c(O)c2ncccc12
inactive: NCI-H23 lung 60% | NCI-H322M lung 53.9% | HOP-62 NSCLC 32.9% | NCI-H460 lung 21.9% | HOP-92 NSCLC 57.9% | NCI-H522 lung 24.9% | A549/ATCC NSCLC 35.9% | 786-0 renal 38.1% | COLO 205 colon 85.4% | DU-145 prostate 63.9% | K-562 leukemia 50.7% | MALME-3M melanoma 93.4% | MDA-MB-231 breast 47.1% | RXF 393 renal 69% | SF-268 CNS 47.9% | SF-295 CNS 58.5% | SF-539 CNS 53.3% | UACC-257 melanoma 51.4% | M14 melanoma 41.2% | HCT-15 colon 25.6%

CCN(CC)CCNC(=O)C(Cl)=C1C(Cl)=C(Cl)C(Cl)=C1Cl
inactive: NCI-H23 lung 55.9% | NCI-H322M lung 81.7% | HOP-62 NSCLC 75.5% | NCI-H460 lung 19.3% | HOP-92 NSCLC 53.8% | A549/ATCC NSCLC 46.6% | 786-0 renal 90.1% | COLO 205 colon 54.5% | DU-145 prostate 48.4% | K-562 leukemia 24.2% | MALME-3M melanoma 58% | MDA-MB-231 breast 50.1% | RXF 393 renal 66.9% | SF-268 CNS 52% | SF-295 CNS 71.7% | SF-539 CNS 60.1% | UACC-257 melanoma 44.3% | M14 melanoma 38.7% | HCT-15 colon 50.5%
active: NCI-H522 lung -14.7%

FC(F)(F)c1cccc(Nc2nc3ccccc3nc2Nc2cccc(C(F)(F)F)c2)c1
active: NCI-H322M lung -28% | HOP-62 NSCLC 2.35% | NCI-H460 lung -59.4% | HOP-92 NSCLC 6.66% | NCI-H522 lung -57.1% | A549/ATCC NSCLC 3.08% | 786-0 renal -75.3% | COLO 205 colon -87.2% | DU-145 prostate -1.33% | K-562 leukemia -19.6% | MALME-3M melanoma -81.6% | MDA-MB-231 breast -56.3% | RXF 393 renal -89.6% | SF-268 CNS -9.63% | SF-295 CNS -78.9% | SF-539 CNS -78.7% | UACC-257 melanoma -75.1% | M14 melanoma -69.9% | HCT-15 colon 2.32%
inactive: NCI-H23 lung 39.7%

O=c1c(-c2nc3ccccc3[nH]2)cc2ccccc2n1Cc1cn(Cc2ccc(N3CCOCC3)cc2)nn1
inactive: NCI-H23 lung 76.5% | NCI-H322M lung 68.8% | HOP-62 NSCLC 16.3% | NCI-H460 lung 55.3% | HOP-92 NSCLC 75.9% | NCI-H522 lung 28% | A549/ATCC NSCLC 74.8% | 786-0 renal 57.1% | COLO 205 colon 83.7% | DU-145 prostate 36.9% | K-562 leukemia 100% | MALME-3M melanoma 64.2% | MDA-MB-231 breast 71.5% | RXF 393 renal 35.7% | SF-268 CNS 22.6% | SF-295 CNS 95.4% | SF-539 CNS 52.6% | UACC-257 melanoma 78.7% | M14 melanoma 80.1% | HCT-15 colon 78.6%
